# Results as given in PubChem BioAssay (Tox21).
# Values without a mark were called inactive. Records with an inconclusive call do not appear. Where a call stands in place of a potency, no number is given. The source made the active and inactive calls. Unless noted, calls follow the shape of the dose curve; as a rule, active = well fitted curve in the direction sought with a large enough effect in the repeat runs; inconclusive = weak or mixed curves; inactive = no such curve, though single readings can be large; an effect the other way counts as inactive or inconclusive.
# Assays:
# [1] = qHTS assay to identify small molecule antagonists of the estrogen related receptor (ERR) signaling pathway from Tox21 library - cell viability counter screen (AID 1224834); also: nearly all actives have a fitted effect of over 30% in size
# In short: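 CellTiter-Fluor fluorescence, read after 30 min at 37 C, measures viability of ERR cells. Cells plated at 2,000/well and incubated 6 h before pin-tool compound addition, then exposed 17.5 hours at 37 C.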
# [2] = biological target: Luciferin 4-monooxygenase (Photinus pyralis) (UniProt P08659); experiment: qHTS assay to identify small molecule inhibitors of firefly luciferase (AID 1224835); also: nearly all actives have a fitted effect of over 25% in size
# In short: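 Inhibition of purified Photinus luciferase is measured by luminescence. Substrate levels (D-luciferin, ATP) sit at their KM values. Each compound is tested in a concentration series.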
# [3] = qHTS assay to identify small molecule agonists of the constitutive androstane receptor (CAR) signaling pathway - cell viability counter screen (AID 1224836); also: nearly all actives have a fitted effect of over 45% in size
# In short: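 Viability read-out: CellTiter-Fluor fluorescence after 23 h compound exposure at 37 C/5% CO2 in double-stable HepG2-CYP2B6-hCAR cells, with PK11195 present at 0.75 uM final; compounds tested in 15-point titration.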
# [4] = qHTS assay to identify small molecule antagonists of the constitutive androstane receptor (CAR) signaling pathway - cell viability counter screen (AID 1224837); also: nearly all actives have a fitted effect of over 45% in size
# In short: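 Cytotoxicity counter-screen: CellTiter-Fluor fluorescence after 23 h compound exposure (15-point qHTS) in double-stable HepG2-CYP2B6-hCAR cells, with 50 nM CITCO added.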
# [5] = biological target: Nuclear receptor subfamily 1 group I member 3 (Homo sapiens) (UniProt Q14994); experiment: qHTS assay to identify small molecule antagonists of the constitutive androstane receptor (CAR) signaling pathway (AID 1224838);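 also: HepG2 cells stably expressing hCAR with CYP2B6 luciferase reporter stimulated by CITCO; nearly all actives have a fitted effect of over 40% in size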
# In short: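 Antagonism measured as luciferase signal (ONE-Glo, 30 min, room temperature) in CAR-stimulated cells: HepG2-CYP2B6-hCAR double-stable line exposed 24 hr at 37 C to compound in a 15-point series plus 50 nM CITCO.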
# [6] = biological target: Nuclear receptor subfamily 1 group I member 3 (Homo sapiens) (UniProt Q14994); experiment: qHTS assay to identify small molecule agonists of the constitutive androstane receptor (CAR) signaling pathway (AID 1224839); also: nearly all actives have a fitted effect of over 15% in size; also: potency is read from the fitted curve at half-maximal effect;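 as to activation: HepG2 cells stably carrying human CAR and a CYP2B6 luciferase reporter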
# In short: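 Luminescence read-out (ONE-Glo, 30 min, room temperature) from double-stable HepG2-CYP2B6-hCAR cells exposed 24 h to 15-point compound series in presence of 0.75 uM PK11195 final.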
# [7] = qHTS assay to identify small molecule antagonists of the estrogen related receptor signaling pathway with the pleiotropic PPARgamma coactivator (PGC) from Tox21 10K library - cell viability counter screen (AID 1224840; active = well fitted cell-killing curve with a large enough effect in the repeat runs, not every such curve was filed as active; also: nearly all actives have a fitted effect of over 40% in size)
# In short: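 Counter-screen for cytotoxicity: after 17.5 h compound exposure at 37 C, CellTiter-Fluor reagent added to PGC/ERR cells for 30 min and fluorescence read. Cells were seeded at 2,000 per well 6 h before dosing.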
# [8] = qHTS assay to identify small molecule antagonists of the estrogen related receptor signaling pathway with the pleiotropic PPARgamma coactivator (PGC) from Tox21 10K library (AID 1224841; call rule not given here; also: actives are mostly falling curves and most rising ones were filed inactive; nearly all actives have a fitted effect of over 50% in size)
# In short: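 Luminescence (One-Glo, 30 min at room temperature) after 18 h compound treatment at 37 C of PGC/ERR reporter cells plated at 2,000 cells/well and settled 6 h beforehand.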
# [9] = biological target: Thyrotropin receptor (Homo sapiens) (UniProt P16473); experiment: qHTS assay to identify small molecule agonists of the thyroid stimulating hormone receptor (TSHR) signaling pathway (AID 1224843; calls by dose curve; also: nearly all actives have a fitted effect of over 45% in size)
# In short: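 Agonist activity read as cAMP rise via d2/cryptate HTRF competition, 1 h room-temperature detection, in HEK293 cells expressing TSHR. Fifteen-point titrations, each run in triplicate, with a 30 min room-temperature incubation beforehand.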
# [10] = qHTS assay to identify small molecule agonists of the hypoxia (HIF-1) signaling pathway - cell viability counter screen (AID 1224844; calls by dose curve; also: nearly all actives have a fitted effect of over 50% in size)
# In short: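 Cytotoxicity measured by CellTiter-Glo ATP luminescence in the wells also read for beta-lactamase signal. Cells were HRE-bla ME-180 (2,000/well, 0.5% dialyzed FBS), exposed to compounds for 17 h at 37C.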
# [11] = qHTS assay to identify small molecule agonists of H2AX (AID 1224845; active = well fitted activation curve with a large enough effect in the signal ratio in the repeat runs, not every such curve was filed as active; the % refers to the signal ratio)
# In short: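 Phospho-H2AX Ser139 measured by HTRF (ex 320 nm; em 665 and 620 nm) after 24 hr antibody incubation. Compounds, 15 concentrations, 0.76% DMSO, were applied to CHO-K1 cells for 3hr at 37C before lysis.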
# [12] = qHTS assay to identify small molecule agonists of the hypoxia (HIF-1) signaling pathway (AID 1224846; active = well fitted activation curve with a large enough effect in the signal ratio in the repeat runs, not every such curve was filed as active; the % refers to the signal ratio)
# In short: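 Compounds added to ME-180 cells carrying hypoxia-response-element beta-lactamase reporter (0.5% dialyzed FBS, 5 h preplating), 17 h at 37C; agonist activity detected by CCF4-AM B/G FRET read-out.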
# [13] = qHTS assay to identify small molecule agonists of H2AX - cell viability counter screen (AID 1224847; calls by dose curve;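 also: wild-type CHO-K1 cells; top concentration of the series differs between compounds; nearly all actives have a fitted effect of over 30% in size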)
# In short: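 CHO-K1 wt, 1000 cells/well, o/n 37C; cpds 15 conc, 3 h 37C, 0.76% DMSO; CellTiter-Glo, 30 min RT, luminescence.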
# [14] = qHTS assay to identify small molecule antagonists of the estrogen related receptor (ERR) signaling pathway from Tox21 library (AID 1224848); also: nearly all actives have a fitted effect of over 50% in size
# In short: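 Luciferase luminescence (ONE-Glo, 30 min room temperature) was the read-out. Cells of the NTP-supplied ERR line, 2,000 per well, were given 6 h at 37 C before compound addition in DMSO and 18 h exposure at 37 C.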
# [15] = qHTS assay to identify small molecule agonists of the estrogen related receptor (ERR) signaling pathway from Tox21 library (AID 1224849; calls by dose curve; also: nearly all actives have a fitted effect of over 15% in size); settings: ERR reporter cell line, ONE-Glo luciferase, 18 h; at 92.4 µM (top of the series) unless noted
# In short: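 Luminescent agonist read-out (One-Glo, 30-minute room-temperature incubation) following 18-hour compound treatment at 37 C of the ERR cell line, which had been plated 6 hours before dosing.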
# [16] = qHTS RealTime-Glo MT Cell Viability Assay in HepG2 cells - 24 hour (AID 1224867); also: nearly all actives have a fitted effect of over 50% in size
# In short: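 Cells + NanoLuc/prosubstrate dispensed (600 cells/well) → 5 h at 37 C/5% CO2 → compounds in DMSO transferred → 40 h incubation at 37 C, luminescence read at 0, 8, 16, 24, 32, 40 h.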
# [17] = qHTS RealTime-Glo MT Cell Viability Assay in HEK293 cells - 32 hour (AID 1224868)
# In short: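 Tox21 10K qHTS, HEK293, 600 cells/well, RealTime-Glo reagent co-dispensed with cells; 5 h preincubation, compound by pintool, 37 C, luminescence at 0–40 h.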
# [18] = A CellTox Green Cytotoxicity Assay to monitor cytotoxicity in HEK293 cells - 0 hour (AID 1224869); also: nearly all actives have a fitted effect of over 50% in size
# In short: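 Fluorescence from a DNA-binding dye excluded by viable cells was measured repeatedly in the same HEK293 wells (600 cells/well) during continuous compound exposure at 37 C. Each assay gives one read point: 0, 8, 16, 24, 32 or 40 h.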
# [19] = qHTS assay to identify small molecule agonists of the estrogen related receptor signaling pathway with the pleiotropic PPARgamma coactivator (PGC) from Tox21 10K library (AID 1224842); also: nearly all actives have a fitted effect of over 15% in size
# In short: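 Luminescence from One-Glo (30 min, room temperature) measured after PGC/ERR cells had 18 h at 37 C with pinned compound (23 nL in DMSO). Cells had been seeded at 2,000 per well and pre-incubated 6 h.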
# Sequence of Nuclear receptor subfamily 1 group I member 3 (Homo sapiens) (Q14994 whole entry, looked up): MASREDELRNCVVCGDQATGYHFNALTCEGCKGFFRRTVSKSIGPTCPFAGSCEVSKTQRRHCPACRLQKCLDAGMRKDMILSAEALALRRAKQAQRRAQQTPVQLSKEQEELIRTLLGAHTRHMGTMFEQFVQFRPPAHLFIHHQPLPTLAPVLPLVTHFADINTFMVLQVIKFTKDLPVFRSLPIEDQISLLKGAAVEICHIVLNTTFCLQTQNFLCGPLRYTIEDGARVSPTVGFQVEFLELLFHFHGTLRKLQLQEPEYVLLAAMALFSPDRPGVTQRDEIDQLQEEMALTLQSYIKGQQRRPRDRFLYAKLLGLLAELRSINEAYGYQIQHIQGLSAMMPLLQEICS
# Sequence of Luciferin 4-monooxygenase (Photinus pyralis) (P08659 whole entry, looked up): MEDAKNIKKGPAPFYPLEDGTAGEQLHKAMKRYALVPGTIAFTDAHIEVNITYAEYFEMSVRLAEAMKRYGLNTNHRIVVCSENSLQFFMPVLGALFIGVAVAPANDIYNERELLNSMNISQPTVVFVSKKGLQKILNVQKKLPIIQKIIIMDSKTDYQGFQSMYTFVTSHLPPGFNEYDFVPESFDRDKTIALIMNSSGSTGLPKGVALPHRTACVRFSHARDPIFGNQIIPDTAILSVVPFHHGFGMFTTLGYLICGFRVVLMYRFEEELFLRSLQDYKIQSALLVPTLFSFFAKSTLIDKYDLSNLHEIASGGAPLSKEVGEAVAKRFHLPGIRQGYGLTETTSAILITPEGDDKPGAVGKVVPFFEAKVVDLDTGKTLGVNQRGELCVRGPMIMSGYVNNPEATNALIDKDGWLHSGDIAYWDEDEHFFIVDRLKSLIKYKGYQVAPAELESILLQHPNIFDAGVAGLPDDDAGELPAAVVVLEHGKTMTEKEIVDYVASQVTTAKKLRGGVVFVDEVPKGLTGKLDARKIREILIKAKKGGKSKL
# Sequence of Thyrotropin receptor (Homo sapiens) (P16473 whole entry, looked up): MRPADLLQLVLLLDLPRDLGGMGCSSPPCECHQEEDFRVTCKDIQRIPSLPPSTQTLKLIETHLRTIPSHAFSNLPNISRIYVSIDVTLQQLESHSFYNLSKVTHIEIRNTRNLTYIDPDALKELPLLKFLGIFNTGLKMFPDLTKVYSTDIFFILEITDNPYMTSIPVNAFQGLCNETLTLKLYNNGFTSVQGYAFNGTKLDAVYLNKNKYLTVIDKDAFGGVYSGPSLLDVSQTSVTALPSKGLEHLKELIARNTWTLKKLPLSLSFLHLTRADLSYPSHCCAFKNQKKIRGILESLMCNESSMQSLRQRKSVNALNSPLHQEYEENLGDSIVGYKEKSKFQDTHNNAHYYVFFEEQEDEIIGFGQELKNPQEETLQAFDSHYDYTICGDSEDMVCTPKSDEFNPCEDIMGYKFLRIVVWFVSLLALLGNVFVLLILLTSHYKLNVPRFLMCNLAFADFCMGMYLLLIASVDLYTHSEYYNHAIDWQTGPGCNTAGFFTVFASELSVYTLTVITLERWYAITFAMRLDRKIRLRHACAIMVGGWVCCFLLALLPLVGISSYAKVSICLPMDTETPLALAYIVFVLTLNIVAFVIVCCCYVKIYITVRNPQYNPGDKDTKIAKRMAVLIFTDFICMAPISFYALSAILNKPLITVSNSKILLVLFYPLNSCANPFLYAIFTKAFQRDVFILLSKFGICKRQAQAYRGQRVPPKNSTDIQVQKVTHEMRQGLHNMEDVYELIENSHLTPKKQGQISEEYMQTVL
Structure (SMILES),Potency [1],Potency [2],Potency [3],Potency [4],Potency [5],Potency [6],Potency [7],Potency [8],Potency [9],Potency [10],Potency [11],outcome [12],Potency [13],Potency [14],"activity change, positive = activation [15]",outcome [16],Potency [17],Potency [18],Potency [19]
O=Cc1ccc([N+](=O)[O-])cc1,inactive,inactive,inactive,inactive,inactive,61.5 µM (active),inactive,inactive,inactive,inactive,inactive,inactive,inactive,inactive,51.8% (active),inactive,inactive,inactive,
CCC(=O)O[C@@H]1C[C@H]2CC[C@]1(C)C2(C)C,inactive,inactive,inactive,inactive,inactive,inactive,inactive,inactive,,inactive,inactive,inactive,inactive,inactive,0.21%,inactive,,inactive,inactive
CCCCCCCCOCCCN,inactive,inactive,inactive,inactive,inactive,inactive,inactive,,inactive,inactive,inactive,inactive,inactive,,,inactive,inactive,inactive,
C=C(C)C(=O)OCCCCCCCCCCOC(=O)C(=C)C,inactive,inactive,inactive,inactive,inactive,inactive,inactive,inactive,,inactive,inactive,inactive,inactive,inactive,1.48%,inactive,inactive,inactive,inactive
